Test results reported in PubChem BioAssay (NCI).
Compounds without any hit were thinned out: in the full panel of roughly 83,000, 20% have a hit.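 Assay: single dose, 48 h. Readout: percent growth (0 = no net growth; negative = cell death). Active: <10.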 Calls of active or inactive are those of the source.

Assays:
Assay in all cases: NCI-60 one-dose screen, 48 h (100 = growth as untreated, 0 = no growth, -100 = all killed)
Settings in all cases: 10 µM unless noted
[1] = test system: NCI-H23 lung
[2] = test system: NCI-H226 lung
[3] = test system: NCI-H322M lung
[4] = test system: HOP-62 NSCLC
[5] = test system: NCI-H460 lung
[6] = test system: HOP-92 NSCLC
[7] = test system: NCI-H522 lung
[8] = test system: A549/ATCC NSCLC
[9] = test system: COLO 205 colon
[10] = test system: DU-145 prostate
[11] = test system: K-562 leukemia
[12] = test system: MALME-3M melanoma
[13] = test system: MDA-MB-231 breast
[14] = test system: RXF 393 renal
[15] = test system: SF-268 CNS
[16] = test system: SF-295 CNS
[17] = test system: SF-539 CNS
[18] = test system: UACC-257 melanoma
[19] = test system: 786-0 renal
[20] = test system: M14 melanoma

Measured: growth

CCCCn1c(=O)[nH]c(N)c(C(c2ccc(F)cc2)c2c(N)[nH]c(=O)n(CCCC)c2=O)c1=O
inactive: [1] 77.5% | [2] 77.7% | [3] 74.8% | [4] 77.4% | [5] 51.6% | [6] 82.4% | [7] 51.6% | [8] 69% | [9] 59.9% | [10] 79.1% | [11] 52.9% | [12] 87.7% | [13] 62.9% | [14] 65.5% | [15] 54.1% | [16] 56.8% | [17] 75.3% | [18] 65.9%

CN(CCC(=O)/C(=C\c1ccccc1)c1ccc(Cl)cc1)Cc1ccccc1
inactive: [1] 29.2% | [2] 65.6% | [3] 71.2% | [4] 47.6% | [5] 42.2% | [6] 82.9% | [8] 85.9% | [11] 22.7% | [12] 18% | [13] 13% | [16] 25.7% | [18] 53.5% | [20] 37.9%
active: [7] -45.9% | [19] -64.5% | [14] -29.3% | [15] 5.31% | [17] -8.26%

CCOC(=O)c1cnn2c(-c3ccc(Cl)cc3)nc(NCc3ccccc3)nc12
active: [19] 6.24%
inactive: [1] 58.4% | [2] 89.3% | [3] 99.2% | [4] 93.5% | [5] 78.1% | [6] 64.2% | [7] 81.5% | [8] 84.9% | [10] 44.6% | [12] 64.6% | [13] 77.5% | [14] 40.7% | [15] 28.8% | [16] 58.9% | [17] 10.7% | [18] 96.2% | [20] 86.8%

O=[N+]([O-])c1ccccc1C(O)Cc1ccc2ccccc2n1 (stereo not given)
inactive: [1] 95.7% | [2] 83.5% | [3] 85.9% | [4] 88% | [5] 97.4% | [6] 77.5% | [7] 101% | [8] 97.4% | [19] 104% | [11] 108% | [12] 89.6% | [13] 68.3% | [14] 91.2% | [15] 93.1% | [16] 103% | [17] 98.4% | [18] 93.3% | [20] 90%

COC(=O)Nc1nc2ccc(C(=O)C3CC3)cc2[nH]1
active: [5] 2.65% | [7] -37.6% | [9] -34.1% | [10] 1.8% | [11] -15.1% | [14] 4.26% | [16] -38.5% | [17] -27.5% | [20] 7.18%
inactive: [1] 33.8% | [2] 149% | [3] 50.9% | [4] 38.1% | [6] 53.5% | [19] 29.2% | [12] 63.2% | [13] 22.8% | [15] 29.7% | [18] 27.5%

Cc1ccccc1NC(=O)CN(C)C
active: [11] 0.938%
inactive: [1] 95.7% | [2] 97.9% | [3] 89.9% | [4] 97.9% | [5] 113% | [6] 123% | [7] 82.6% | [8] 95.7% | [19] 99.7% | [12] 87.2% | [13] 105% | [14] 124% | [15] 103% | [16] 97.3% | [17] 98.3% | [18] 99.3% | [20] 104%

Clc1ccc(-c2nc(NCCc3ccccc3)nc3c(NCCc4ccccc4)cnn23)cc1
inactive: [1] 50.8% | [2] 99.7% | [3] 73.7% | [4] 85.3% | [5] 16.3% | [6] 97.7% | [7] 63% | [19] 80% | [10] 84.5% | [12] 96.8% | [13] 92.1% | [14] 94.7% | [15] 35.1% | [16] 56.4% | [17] 30.9% | [18] 71.5% | [20] 70%
active: [8] 9.98%

CCOC(=O)C1=C(C)NC(SCc2nnc(-c3ccc(Cl)cc3)o2)=NC1c1ccc(Cl)cc1Cl (stereo not given)
inactive: [1] 66% | [2] 79% | [3] 78.9% | [4] 82.5% | [5] 59.2% | [6] 26.4% | [7] 50.2% | [8] 53.5% | [19] 65.2% | [10] 73.1% | [12] 72.8% | [13] 41.7% | [14] 43.4% | [15] 73.8% | [16] 47.2% | [17] 86.4% | [18] 68.1% | [20] 65.2%
